Data from the OligoGym collection.

Biological target: FANCG
Assay: pooled miR-30 sensor sort-seq; sequence = guide strand
Details: shRNA
Note: reference of the scale not given here.

| Sequence | sensor-assay potency score (higher = more potent) |
| --- | --- |
| TTTTCTGGCATCTTCCCACAGC | -0.807 |
| ATAGCTTTCTAGGTACAGGGGG | 0.363 |
| TACCTCAATGAGAAACTGCGGG | -0.383 |
| TTCTACCTCAATGAGAAACTGC | -0.153 |
| TTGGGTAGCAGAGATGATGTGC | 0.442 |
| TGTGTCTCCAGCACTCTCTCTA | 0.116 |
| ATAGAGTCAAGGCATCTTGGGC | -0.699 |
| TTGGGCACCCAGTTGAACCCAG | -0.577 |
| AGTAAGTGTCTCGATTACCTGG | -1.17 |
| TAAGTGTCTCGATTACCTGGGC | -0.142 |
| AAGTACAACAGTGCTCTCTGTG | 0.113 |
| TGCTGTGTACACCTGGACCAAC | -1.61 |
| TAGCAGCTCCAGACTCTCCAGC | -0.96 |
| TAGTAATTCTACCTCAATGAGA | -0.931 |
| TCTCTGTGGATTTCCCATCTTA | -0.461 |
| TAGGCTCCGCTGGATATCCTGG | -1.03 |
| TAGCTTTCTAGGTACAGGGGGA | -0.426 |
| ATGAAGGCTGCTTAGTGCCTTG | -0.886 |
| TTGGCCTGTCGAACGAGCCGGT | -0.452 |

Biological target: FANCL
Assay: as above
Details: shRNA

| Sequence | sensor-assay potency score (higher = more potent) |
| --- | --- |
| TTATGGAAACATTATTACCTAA | -1.18 |
| TTACCTAATGCAATTCTGCGTG | -0.355 |
| TTCTGCAGGATACTTTGCCTTC | -0.558 |
| TAATAATCTTGCATTCTTCAGT | -0.383 |
| TAAGGTGGAAGTCTCTTCCCTG | 0.0592 |
| TTCTCTGTTGTACTATTCGATG | -1.72 |
| TTAGTGATTCTATTGCTGCCAA | 0.323 |
| TTAGTGAAGAGACAAACGCAGA | -1.17 |
| TAAAACTCTGTCTACTAGTTAG | -1.39 |
| TAGATCAGGAGAGTGCTGCATT | -0.0519 |
| TAATCTTGCATTCTTCAGTTGT | 0.333 |
| TACAATATGGACATTCACCAAA | -0.784 |

Biological target: FASN
Assay: as above
Details: shRNA

| Sequence | sensor-assay potency score (higher = more potent) |
| --- | --- |
| TAGTAGACCGTGCAGAGCTGGG | -0.853 |
| TTGTACTCGGCGGAGGACGTGC | -0.733 |
| ATAGGTGACTTCCAGCAGCAGC | -1.01 |
| TCCACGAACTCAAACACCGGGG | -1.02 |
| TTCTTTGATGCACTGTCCCCTC | -0.75 |
| TTCATAGGTGACTTCCAGCAGC | -0.213 |
| TTGATGATCAGGTCCACGGCGG | 0.0156 |
| TTGCACACCAGGAGGTCGGCGC | -0.835 |
| TTGACAGCAGCCAAGTCGCGGA | -0.675 |
